Rows were chosen to be rich in hits. Some 3.3% of all compounds tested hit in one or more screens of this group.
MITF TRPM1 HTS – activators of MITF-driven TRPM1 promoter activity in SK-MEL-5 cells. SK-MEL-5 TRPM1-promoter luciferase, 24 h; % of positive control, neutral wells = 0. activation, % at 12.5 µM. 300,000 tested, 0.75% active. AID 588334;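 active = mean activation of at least 80% with every replicate also reaching 80%; inconclusive = mean reaches 80% but some replicate falls short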;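 note: 0% = neutral control wells and 100% = parthenolide positive control wells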
FXN GAA850 act – activators of GAA850 frataxin (FXN) promoter; 360,000 tested, 0.56% active; activation, % at 6 µM; HEK293 lucGAA850 FXN promoter luciferase reporter, 24 h; percent of 10 µM SAHA response;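 active = activation above the average of all compounds screened plus 3 SD, cutoff fixed separately per campaign, cut at about 7.5% in these data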;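 note: 0% = DMSO wells and 100% = 10 µM SAHA wells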
Statin myotox sup – suppression of simvastatin myotoxicity | C2C12 myotubes + simvastatin, ATP luminescence, 48 h; scaled: DMSO 0, geranylgeraniol control 100 | rescue of ATP level, % at 7.49 µM | 330,000 tested, 0.78% active;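 active = mean ATP rescue above about 67%, or every replicate alone reaching that limit, limit read from the data, passing the limit was not always enough; inconclusive = no clear call, values can overlap the other calls; inactive = mean under the limit and some replicate under it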;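 note: myotubes were challenged with 10 µM simvastatin during compound exposure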
Wnt bcat act – Wnt/beta-catenin pathway activation; Wnt/beta-catenin reporter cell assay, activator, plate reader; activation, % at 9.35 µM; 300,000 tested, 1.2% active; in the data active = activation above about 30%, passing the limit was not always enough; inconclusive = no clear call, values can overlap the other calls;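 note: 0% = neutral control wells and 100% = positive control wells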
esBAF inh – SWI/SNF esBAF complex inhibition; 350,000 tested, 2% active; reporter increase, % at 12.5 µM; mouse ES cells, Bmi1-luciferase knock-in reporter, 24 h; 100% = twice the neutral-well signal; in the data active = activation above about 40%; inconclusive = no clear call, values can overlap the other calls;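 note: 0% = median of the plate's neutral control wells and 100% = double that signal; a rise in the Bmi1 reporter signal indicates esBAF inhibition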
Starred values were filed as active, the others as inactive.

How did C[C@H]1CCCCO[C@@H](CN(C)C(=O)NC2CCCCC2)[C@@H](C)CN([C@@H](C)CO)C(=O)c2cc(NC(=O)Nc3cccc4ccccc34)ccc2O1 do in these assays?
Statin myotox sup: 95.7*; esBAF inh: -0.4

Results for CCOC(=O)c1nn(-c2ccccc2)cc1O ?
MITF TRPM1 HTS: 49.3; FXN GAA850 act: 2.2; Statin myotox sup: 9.6; Wnt bcat act: 15.4; esBAF inh: 37.0

How did Cc1ccc(NC(=O)Nc2nnc(-c3ccccc3F)s2)cc1 do in these assays?
MITF TRPM1 HTS: 47.9; FXN GAA850 act: 1.4; Wnt bcat act: 32.6*

What do the screens show for `C[C@@H]1CN([C@H](C)CO)C(=O)c2cc(NS(=O)(=O)c3cn(C)cn3)ccc2O[C@H]1CN(C)CC1CCCCC1`?
Statin myotox sup: 0.0; esBAF inh: 0.7

How did O=C/C(=C\Nc1ccccn1)c1nc2ccccc2o1 do in these assays?
MITF TRPM1 HTS: 5.0; FXN GAA850 act: -2.3; Statin myotox sup: 6.4; esBAF inh: 38.3

Results for CN(c1ccc(O)cc1)S(=O)(=O)c1ccc2ccccc2c1 ?
MITF TRPM1 HTS: 33.0; FXN GAA850 act: 3.1; Statin myotox sup: 0.0; Wnt bcat act: 0.2; esBAF inh: 57.7*

How did CCOC(=O)c1[nH]c2ccc(F)cc2c1NC(=O)c1cc(OC)c(OC)c(OC)c1 do in these assays?
MITF TRPM1 HTS: 5.5; FXN GAA850 act: -2.3; Statin myotox sup: 14.7; esBAF inh: 5.0

Results for Cc1ccnc(NC(=O)c2cc([N+](=O)[O-])cc([N+](=O)[O-])c2)c1 ?
MITF TRPM1 HTS: -19.4; FXN GAA850 act: -2.1; Wnt bcat act: -0.2

Results for COc1ccc(-c2coc3cc(OC(C)=O)ccc3c2=S)cc1 ?
MITF TRPM1 HTS: 87.2*; FXN GAA850 act: 4.6; Statin myotox sup: -16.4; Wnt bcat act: -3.3; esBAF inh: 66.2*

How did O=C([C@H]1[C@H](CO)[C@H]2Cn3c(cccc3=O)[C@H]2N1CCC(F)(F)F)N1CCCCC1 do in these assays?
Statin myotox sup: -11.1; esBAF inh: 3.1

What do the screens show for `CCOC(=O)COc1ccc2c(=O)c(-c3ccccc3)coc2c1`?
MITF TRPM1 HTS: 20.2; FXN GAA850 act: -0.9; Statin myotox sup: -7.4; Wnt bcat act: -2.4; esBAF inh: -2.4

What do the screens show for `C[C@H](CO)N1C[C@H](C)[C@@H](CN(C)CC2CCCCC2)Oc2ccc(NC(=O)NC3CCCCC3)cc2CC1=O`?
Statin myotox sup: 17.1; esBAF inh: 0.2

Results for O=C(O)c1ccc(N/N=C/c2cc3c(cc2[N+](=O)[O-])OCO3)cc1 ?
MITF TRPM1 HTS: -24.4; FXN GAA850 act: 2.4; Statin myotox sup: -15.8; Wnt bcat act: -1.6; esBAF inh: 67.0*

Results for N/C(=N\OC(=O)c1ccccc1)c1cccnc1 ?
MITF TRPM1 HTS: 16.7; FXN GAA850 act: 3.3; Statin myotox sup: 0.5; Wnt bcat act: 51.2*; esBAF inh: 56.3*

What do the screens show for `CCOc1ccc(N/C=C/C(=O)c2ccc(OC)c(OC)c2)cc1`?
FXN GAA850 act: 4.7; Statin myotox sup: 18.0; Wnt bcat act: 5.3; esBAF inh: 70.0*

What do the screens show for `CCC(=O)NCCc1nc2ccccc2n1Cc1ccccc1`?
MITF TRPM1 HTS: 5.2; FXN GAA850 act: -1.7; Statin myotox sup: 124.2*; esBAF inh: -2.7

What do the screens show for `Cc1cccc(/C=C(\C(=O)C(=O)O)c2ccc3ccccc3n2)c1`?
MITF TRPM1 HTS: 6.3; FXN GAA850 act: 3.6; Statin myotox sup: -2.7; Wnt bcat act: 14.8; esBAF inh: 49.9*

Results for O=C(COC(=O)c1cccnc1Cl)Nc1ccc2c(c1)OCO2 ?
MITF TRPM1 HTS: -6.3; FXN GAA850 act: -0.5; Statin myotox sup: -3.1; Wnt bcat act: 0.9; esBAF inh: 2.8

Results for O=C(c1ccc2nc(Cc3cccc(Cl)c3)oc2c1)N1CCOCC1 ?
MITF TRPM1 HTS: 101.9*; FXN GAA850 act: 3.4; Wnt bcat act: 19.0

How did OCC1OC(n2cnc3c(SCc4ccccc4)ncnc32)C(O)C1O (stereo not given) do in these assays?
FXN GAA850 act: -2.8; Wnt bcat act: 8.9

What do the screens show for `Cc1ccc(-c2cnn(-c3cccc([N+](=O)[O-])c3)c2N)cc1`?
MITF TRPM1 HTS: 64.2; FXN GAA850 act: 7.3; Statin myotox sup: 13.1; esBAF inh: 83.2*

Results for Cn1ccnc1SCC(=O)c1ccc(OC(F)F)cc1 ?
MITF TRPM1 HTS: 64.2; FXN GAA850 act: 2.6; Statin myotox sup: -8.5; Wnt bcat act: 12.0; esBAF inh: 37.4

What do the screens show for `COCC(=O)Nc1ccc2c(c1)C(=O)N(C)C[C@H](OC)[C@H](C)CN(C(=O)Cc1cccnc1)[C@H](C)CO2`?
Statin myotox sup: -4.6; esBAF inh: 0.2

What do the screens show for `O=c1[nH]ncc2c3ccccc3n(Cc3ccccc3)c12`?
MITF TRPM1 HTS: -0.9; FXN GAA850 act: 2.2; Statin myotox sup: 107.6*; esBAF inh: -0.9

Results for Clc1cccc(Cl)c1CSc1cc2c(nn1)-c1ccccc1CC2 ?
MITF TRPM1 HTS: 59.2; FXN GAA850 act: 2.7; Statin myotox sup: 8.5; Wnt bcat act: 29.9; esBAF inh: 17.5

How did COC(=O)c1ccccc1NC(=O)c1ccccc1OC do in these assays?
MITF TRPM1 HTS: 13.0; FXN GAA850 act: -0.6; Statin myotox sup: 123.6*; Wnt bcat act: -1.7; esBAF inh: -9.8

What do the screens show for `COc1cccc(-c2csc(NC(C)=O)n2)c1`?
MITF TRPM1 HTS: 83.0*; FXN GAA850 act: 2.2; Statin myotox sup: -1.2; esBAF inh: 77.6*

Results for O=C(Nc1ccc(N2CCCC2)cc1)c1cccc(Cl)c1 ?
MITF TRPM1 HTS: 101.7*; FXN GAA850 act: 2.0; Statin myotox sup: -95.9; Wnt bcat act: 32.9*; esBAF inh: -7.4

Results for Cc1cc(C)c2c(N)c(C(=O)Nc3ccccc3F)sc2n1 ?
MITF TRPM1 HTS: 39.9; FXN GAA850 act: 5.0; Statin myotox sup: -13.0; Wnt bcat act: 19.7; esBAF inh: 50.2*

Results for CC(=O)c1sc(NC(=O)COc2ccc(Cl)cc2Cl)nc1C ?
MITF TRPM1 HTS: 46.7; FXN GAA850 act: 0.0; Statin myotox sup: 1.3; Wnt bcat act: 6.5; esBAF inh: 45.0*

How did CS(=O)(=O)c1cccc(C(=O)Nc2ccc(-c3nc4ccccc4[nH]3)cc2)c1 do in these assays?
MITF TRPM1 HTS: 42.4; FXN GAA850 act: 0.5; Statin myotox sup: -70.7; Wnt bcat act: 5.4; esBAF inh: 14.9

How did CCc1ccc(OCc2ccc(C(=O)NCc3ccccn3)o2)cc1 do in these assays?
MITF TRPM1 HTS: 21.0; FXN GAA850 act: 2.0; Statin myotox sup: -5.4; esBAF inh: 45.9*

What do the screens show for `O=C(CCN1C(=O)c2ccccc2C1=O)Oc1ccc2ccccc2c1`?
MITF TRPM1 HTS: 6.6; FXN GAA850 act: 2.6; Statin myotox sup: 3.8; Wnt bcat act: 0.0; esBAF inh: -0.9

Results for Cc1ccc(Cc2cnc(NC(=O)c3cccs3)s2)cc1 ?
MITF TRPM1 HTS: 63.7; FXN GAA850 act: 4.6; Statin myotox sup: -11.3; esBAF inh: 72.0*

How did Cc1noc(C)c1S(=O)(=O)Nc1ccc2c(c1)C(=O)N([C@@H](C)CO)C[C@@H](C)[C@@H](CN(C)S(=O)(=O)c1c(C)noc1C)O2 do in these assays?
Statin myotox sup: -14.4; esBAF inh: -6.0

What do the screens show for `N/C(=N\OC(=O)c1ccccc1Cl)c1cccnc1`?
MITF TRPM1 HTS: 31.1; FXN GAA850 act: 2.6; Statin myotox sup: -3.9; esBAF inh: 22.3
